This is a sample that favours compounds with a hit; in the whole collection about 21% have one here.
TDP1 cell noCPT: qHTS for Inhibitors of human tyrosyl-DNA phosphodiesterase 1 (TDP1): qHTS in cells in absence of CPT. Potency, µM (titrated, usually from 46.2 µM), inactives show top-dose activity change, negative = growth inhibition, usual class: inhibitors. DT40 Tdp1-/- hTDP1 cells, no CPT, ATP luminescence, 48 h. actives 15% (n = 420,000); note: potency is the fitted concentration of half-maximal effect; % is set by controls: 0 for no effect and ±100 for the full control effect; nearly all actives have a fitted effect of over 55% in size
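Chicken DT40 Tdp1-/- cells stably complemented with human TDP1 were seeded at 400 cells/well with DMSO in place of 20 nM camptothecin. After compound pinning, cells grew at least 48 hr at 37 °C; viability read by CellTiter-Glo luminescence.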
DT40 TDP1 CPT: qHTS for Inhibitors of human tyrosyl-DNA phosphodiesterase 1 (TDP1): qHTS in cells in presence of CPT; Potency, µM (top dose mostly 46.2 µM), without a hit: at the highest dose activity change, negative = growth inhibition, usual class: inhibitors; actives 12% (n = 420,000); chicken DT40 Tdp1-/-;hTDP1 cells + 20 nM CPT, ATP luminescence, 48 h; note: potency is the fitted concentration of half-maximal effect; % is set by controls: 0 for no effect and ±100 for the full control effect; nearly all actives have a fitted effect of over 55% in size
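Chicken DT40 Tdp1-/- cells stably complemented with human TDP1 were seeded at 400 cells/well in medium containing 20 nM camptothecin, exposed to pin-transferred compounds, and grown at 37 °C for at least 48 hr. Viability was read as ATP luminescence.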
ClpP mod: qHTS Assay for Activators of ClpP | actives 1.9% (n = 340,000) | Potency, µM (top dose mostly 57.5 µM), for inactives: at the top dose activity change, negative = active | AID 651965, 2013 | purified B. subtilis ClpP, FRET peptide cleavage, 20 min; active = well fitted falling curve with a large enough effect; inconclusive = small, poorly fitted or top-dose-only effect; inactive = no such curve, though single readings can be large or run the other way; note: potency is the fitted concentration of half-maximal effect; the source files actives as falling curves though it sought activators and does not explain the sign; nearly all actives have a fitted effect of over 65% in size
Target sequence (P80244 whole entry, looked up): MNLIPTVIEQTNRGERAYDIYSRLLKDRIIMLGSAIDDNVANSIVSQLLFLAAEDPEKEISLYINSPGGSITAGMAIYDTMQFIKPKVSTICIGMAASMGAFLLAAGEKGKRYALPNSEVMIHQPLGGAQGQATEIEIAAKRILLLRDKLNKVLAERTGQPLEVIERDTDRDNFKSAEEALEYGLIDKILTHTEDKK
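FRET quenching reversal measured ClpP activation: 10 microg/mL B. subtilis ClpP at pH 8 with the FRET-FV decapeptide, read at 430 nm after 320 nm excitation. The 20-min minus 0-min signal was scaled between DMSO/no-enzyme wells and ADEP (5.8 microM final).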
D3 antag: qHTS of D3 Dopamine Receptor Antagonist: qHTS; actives 2.5% (n = 360,000); D(3) dopamine receptor (Homo sapiens), P35462; AID 652054, 2013; max response, negative = inhibition, %; D3R cells, DiscoveRx beta-arrestin luminescence, antagonist mode; active compounds read low; in the data active = max response below about -50%; inconclusive = no clear call, values can overlap the other calls; note: % is set by controls: 0 for no effect and ±100 for the full control effect
Target sequence (P35462 whole entry, looked up): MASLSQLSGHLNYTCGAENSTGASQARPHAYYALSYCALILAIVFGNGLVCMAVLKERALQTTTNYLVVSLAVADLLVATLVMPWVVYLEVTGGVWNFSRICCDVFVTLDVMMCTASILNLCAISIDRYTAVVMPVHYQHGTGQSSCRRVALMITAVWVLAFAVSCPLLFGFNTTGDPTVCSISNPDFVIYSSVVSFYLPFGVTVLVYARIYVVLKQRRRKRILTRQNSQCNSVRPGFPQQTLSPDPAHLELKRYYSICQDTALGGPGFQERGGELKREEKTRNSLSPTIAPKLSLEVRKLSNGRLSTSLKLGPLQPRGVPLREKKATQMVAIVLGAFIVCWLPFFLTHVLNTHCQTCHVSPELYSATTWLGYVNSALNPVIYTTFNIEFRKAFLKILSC
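Cells expressing the human receptor were seeded at 1500 cells/well, incubated overnight at 37 degrees C in 5% CO2, then exposed to library compounds with dopamine controls for 90 minutes at 37 degrees C before luminescent detection.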
IL-1B inflam inh: qHTS for Inhibitors of Inflammasome Signaling: IL-1-beta AlphaLISA Primary Screen; THP-1 LPS/ATP IL-1B secretion, AlphaLISA, 16 h; active compounds read low; activity change, % at 57.5 µM; actives 4.7% (n = 360,000); in the data active = activity change below about -50%; inconclusive = mostly about -30% to -49%; note: % is set by controls: 0 for no effect and ±100 for the full control effect
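THP-1 cells pretreated 1 hr with compounds (up to 57.5 uM final), then stimulated with LPS (250 ng/mL final) plus ATP (1.25 mM final); secreted IL-1B measured by AlphaLISA after 16 hr, decreased signal indicating inhibition.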
DRD3 agonist: qHTS of D3 Dopamine Receptor Agonist: qHTS | D(3) dopamine receptor (Homo sapiens), P35462 | D3R DiscoveRx beta-arrestin cells, luminescence, 90 min | max activation, % | actives 0.58% (n = 410,000) | AID 652048, 2013; in the data active = max activation above about 30%; note: 0% is about no effect
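Agonist mode: compounds and dopamine controls were applied to plated cells for 90 min at 37 degrees C after an overnight attachment at 1500 cells/well. Luminescent read-out followed 30 - 60 minutes at room temperature with DiscoveRx detection reagent.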
Numbers without * were called inactive; i = inactive; u = inconclusive; x = no result shown; ! = not confirmed by another sample. Unless noted, calls come from the whole dose curve; as a rule, active = well fitted inhibition curve with a large enough effect; inconclusive = small, poorly fitted or top-dose-only effect; inactive = flat fitted curve, though single readings scatter.

SMILES | TDP1 cell noCPT | DT40 TDP1 CPT | ClpP mod | D3 antag | IL-1B inflam inh | DRD3 agonist
O=C(NCCSc1ccccn1)c1ccc(Cl)cc1 | -5% | 1% | x | -4 | -8 | -8
CN(C)C(=S)Nc1nc2ccccc2s1 | 2.6µM* | 3.7µM* | 1% | 2 | 20 | -2
COC(=O)C[C@H]1C[C@@H]2c3cc(NC(=O)Nc4ccc(F)cc4)ccc3O[C@@H]2[C@@H](CO)O1 | -9% | -4% | -2% | 11 | 13 | -4
O=[N+]([O-])c1cccc(S(=O)(=O)/N=C(/Nc2ccccc2)c2ccccc2)c1 | -13% | -9% | 1% | -14 | -4 | -9
COc1cc(/C=N/NC(=O)c2cccc3ccccc23)ccc1OCC(N)=O | 5.8µM* | u | x | 1 | 65 | 10
O=C(N/N=C/c1ccc(Cl)cc1Cl)C(=O)NC1CC1 | -28% | -22% | x | -17 | 2 | -8
O=C(CSc1ccc2nnc(-c3cccnc3)n2n1)Nc1ccc(F)cc1 | 5% | 10% | -7% | 6 | i | 4
Cc1cccc(C)c1NC(=S)N/N=C/c1c(Cl)cccc1Cl | 21µM* | u | x | -19 | 4 | 0
COC(=O)[C@]12CCCCC=C1N(CCC1=CCCCC1)C(=O)[C@H](CC(=O)NCCCCc1ccccc1)C2 | 18µM* | u | -6% | 0 | u | -7
Cc1noc(C)c1C(=O)N1CCC[C@@]2(CCN(C(=O)Nc3cccc(C#N)c3)C2)C1 | -3% | 7% | x | x | x | x
COc1ccc2nc(NC3=NC(c4ccccc4)CC(=O)N3)nc(C)c2c1 (configuration not stated) | 13µM* | u | -1% | 24 | 15 | 26
CCCSS/C(CCO)=C(\C)N(C=O)Cc1cnc(C)nc1N | 3µM* | 5.3µM* | x | x | x | 0
O=C(Nc1ccc(C(F)(F)F)cc1Cl)c1ccc(Cn2cc(Br)cn2)o1 | -19% | -23% | -6% | -75* | 0 | -1
CCCNC(=O)C[C@H]1C[C@H]2c3cc(NC(=O)Nc4ccc(F)cc4)ccc3O[C@H]2[C@@H](CO)O1 | 2.3µM* | 1.8µM* | -1% | -10 | -6 | -5
CCCCOc1ccc(CONS(=O)(=O)c2ccc(NC(C)=O)cc2)cc1Cl | 15µM* | 13µM* | 2% | 68 | -103* | 3
COc1cc(OC)c(NC2=CC(=O)C(=O)c3ccccc32)cc1Cl | 18µM* | 12µM* | 3% | -26 | u | -1
O=C(/C=C/c1ccccc1)NC(NC(=S)Nc1ccc(Cl)cc1Cl)C(Cl)(Cl)Cl (configuration not stated) | 18µM* | 21µM* | 1% | -10 | -10 | -4
Cc1cc(C)cc(NC(=O)CN2C(=O)CSc3ccc(S(=O)(=O)N(C)C)cc32)c1 | 16µM* | 21µM* | 0% | x | x | -9
S=c1nc(-c2ccccc2)[nH]n1-c1ccccc1 | 23µM* | -20% | -2% | 3 | 7 | -23
Cc1ccc(-c2c(C)sc3ncn(CC(=O)N4CCOCC4)c(=O)c23)cc1C | -18% | -20% | x | -7 | 17 | 2
O=S(=O)(Nc1ccc(S(=O)(=O)Nc2ccccc2)cc1)c1ccccc1 | -21% | u | 0% | 13 | 12 | -3
O=C(NCCc1nc2ccccc2n1Cc1ccccc1)c1ccco1 | u | u | 1% | x | x | -19
COc1ccc(NC(=O)Nc2ccc(C)cc2OC(F)F)cc1OC | 21µM* | u | 1% | 33 | -11 | -1
O=C(/C=C/c1ccc(Br)cc1)NC(=O)c1ccccc1O | u | -11% | x | 17 | -95* | 2
Cc1oc(-c2ccccc2F)nc1CSCC(=O)N1CCN(c2ccccc2)CC1 | 9.2µM* | 21µM* | -1% | x | x | 6
SMILES | TDP1 cell noCPT | DT40 TDP1 CPT | ClpP mod | D3 antag | IL-1B inflam inh | DRD3 agonist
CN(CC(=O)Nc1cccc(F)c1)C(=O)/C=C/c1cc(Br)ccc1OC(F)F | 5.8µM* | 4.6µM* | -7% | -54* | -29 | -9
COc1ccc(S(=O)(=O)N2CCCCCC2)cc1C(=O)N(C)CCOc1ccccc1 | 18µM* | u | -2% | 9 | -5 | 2
C[C@@H]1CN=C2N(CCNC(=O)CCC3CCCCC3)[C@H](Cc3ccc(O)cc3)CN21 | 16µM* | 13µM* | 1% | u | 12 | -38
CCOC(=O)C1Nc2ccccc2C2c3ccccc3CC12 (configuration not stated) | 2.6µM* | 21µM* | 4% | -9 | -10 | -16
Cc1ccccc1N(C(=O)c1ccccn1)C(C(=O)NCc1ccccc1)c1cccnc1 (configuration not stated) | -1% | -7% | x | 4 | -2 | -3
O=c1oc2ccccc2c(Nc2cccc3ccccc23)c1[N+](=O)[O-] | u | u | -2% | -63* | 42 | -2
COc1ccccc1NC(=O)c1ccc(NC(=O)Cc2n[nH]c(=O)c3ccccc23)cc1 | 3% | -24% | 80% | 11 | -29 | 2
COc1ccc(S(=O)(=O)Nc2ccc(C)c(S(=O)(=O)N3CCOCC3)c2)cc1[N+](=O)[O-] | -4% | -17% | -1% | 17 | 2 | 5
Cc1cc(=O)oc2cc(O[C@@H]3O[C@H](CO)[C@H](O)[C@H](O)[C@H]3O)ccc12 | 1% | 23% | 1% | -21 | 0 | -4
O=C(Nc1ccccc1)C(Cc1ccccc1)c1ccccc1 (configuration not stated) | -23% | u | 1% | -25 | -8 | -20
N#C/C(=N\Nc1ccc(Cl)cc1)C(=O)c1ccccc1 | 10µM* | 9.2µM* | -1% | 0 | -52* | -2
